NRP1-CendR mod: modulators of CendR peptide binding to NRP-1, primary screen, biochemical, fluorescence polarization, uHTS. Neuropilin-1 (Homo sapiens), O14786. FAM-RPARPAR peptide binding to NRP-1. inhibition, % at 25 µM. hit rate 0.85% among 360,000;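 active means inhibition or corrected inhibition above about 18%, plus a signal ratio from 0.5 to 1.5, limit read from the data, passing the limit was not always enough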
ATG4B inhibitor: ATG4B protease inhibitors, primary screen, biochemical, fluorescence, uHTS | hit rate 0.51% among 340,000 | inhibition, % at 8.33 µM | ATG4B cleavage of LC3-PLA2, NBD-HPC fluorescence, 1 h | Cysteine protease ATG4B (Homo sapiens), Q9Y4P1 | AID 504462, 2011; in the data active means inhibition above about 40%
Target sequence (Q9Y4P1 whole entry, looked up): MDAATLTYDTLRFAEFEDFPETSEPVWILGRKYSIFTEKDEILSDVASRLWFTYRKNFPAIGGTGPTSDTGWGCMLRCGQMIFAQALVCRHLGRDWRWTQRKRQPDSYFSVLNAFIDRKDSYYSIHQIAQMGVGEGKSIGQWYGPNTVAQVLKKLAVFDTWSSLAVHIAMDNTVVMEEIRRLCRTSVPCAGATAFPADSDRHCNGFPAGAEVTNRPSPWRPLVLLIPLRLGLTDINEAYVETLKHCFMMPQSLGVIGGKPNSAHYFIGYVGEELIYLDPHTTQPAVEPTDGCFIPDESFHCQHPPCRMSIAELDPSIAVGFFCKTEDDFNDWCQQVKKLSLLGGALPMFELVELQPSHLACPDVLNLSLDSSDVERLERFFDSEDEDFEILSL
PKA-R1A act: activators of PKA-R1A holoenzyme, primary screen, biochemical, fluorescence polarization, Cy5-IP20, bovine R1A, mouse PKAc. PKA-R1A dissociation; scaled: DMSO 0%, 113 µM cGMP 100%. activation, % at 11.4 µM. hit rate 0.083% among 340,000;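 active means percent activation above the mean of all tested compounds plus 3 SD, cut at about 19% in these data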;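 further: higher means more PKAc released from R1A so a rise in polarization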
PKA-R2B act: activators of PKA-R2B holoenzyme, primary screen, biochemical, fluorescence polarization, Cy5-IP20, human | cAMP-dependent protein kinase catalytic subunit beta (Homo sapiens) + cAMP-dependent … | PKA-R2B holoenzyme dissociation; R2B truncated from residue 108, S112A mutant; 0% DMSO only, 100% 113 µM cGMP | activation, % at 11.4 µM | hit rate 0.079% among 340,000;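 active means activation above a cutoff set at the mean over all compounds plus 3 SD, cut at about 18% in these data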;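 further: higher means more holoenzyme dissociation and a rise in polarization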
VLA-4 inh: inhibition in human VLA-4 binding assay, primary screen, VLA-4 allosteric modulator project, MLPCN library, flow cytometry, VLA-4 expressing cells; Integrin alpha-4 (Homo sapiens), P13612; ligand binding flow cytometry; inhibition, % (about 7 µM as worked out from the volumes in the protocol); hit rate 0.2% among 330,000; in the data active means inhibition above about 50%
The depositor's hits bear a star; · = no result given. Hits are enriched below; roughly 1.6% of the tested compounds scored in any of these assays.

SMILES | NRP1-CendR mod | ATG4B inhibitor | PKA-R1A act | PKA-R2B act | VLA-4 inh
CCCC[C@@H]1CNC(=O)C(=O)N1CC1CCCCC1 | -10 | · | · | · | ·
COc1ccc(N2CCN(C(=O)c3cn(C4CCCC4)c(=O)c4c3c3ccccc3n4C)CC2)cc1 | 39* | -3 | 0 | -3 | -40
Cc1ccc(C)c(S(=O)(=O)NCc2ccc(C(=O)N3CCC(Cc4ccccc4)CC3)cc2)c1 | 45* | -12 | -3 | -14 | 0
COc1ccc(N(C(=O)c2ccncc2)S(=O)(=O)c2cccc([N+](=O)[O-])c2)cc1 | 19* | -1 | -5 | -9 | 4
O=S(=O)(NCc1ccccc1)c1ccc(S(=O)(=O)N(Cc2ccccn2)Cc2ccco2)cc1 | 38* | -3 | 10 | 1 | 12
O=C1CCCC/C1=C/Nc1ccc2c(c1)OCO2 | 4 | -1 | -1 | -4 | 6
Cc1ccc(S(=O)(=O)N2C[C@H]3[C@H]4C(=O)N(c5ccccc5)C(=O)[C@H]4CC(=O)[C@H]3[C@@H]2c2ccccc2F)cc1 | 25* | · | · | · | ·
CC(C)C[C@@H](CSc1ccc(Br)cc1)N1CCN(CC(C)C)CCC1=O | 21* | 7 | 1 | 3 | ·
OCc1ccccc1-c1ccc2nncn2c1 | 0 | · | · | · | ·
CCCCC(c1nnnn1CC1CCCO1)N1CCN(c2nc3ccccc3s2)CC1 (stereo not drawn) | 18* | -3 | -8 | -1 | ·
CC(C)(C)NC(=O)c1cnn2c1NC(c1ccc(F)cc1)CC2C(F)(F)F (stereo not drawn) | 0 | -3 | -1 | -2 | 5
COc1ccc2c(c1OC)CN1CCc3cc4c(cc3[C@@H]1[C@@H]2O)OCO4 | 29* | -4 | 8 | 10 | 6
CCNCC(=O)Nc1c(C)cccc1C | -2 | 4 | 3 | -10 | 19
CC(=O)Nc1cc(-c2cccc(F)c2)cn2c(-c3ccc(F)cc3)cnc12 | -20 | · | · | · | ·
CCOc1ccc(CCN2C(=S)N([C@@H](CC(C)C)CN3CCC[C@@H]3CN3C(=S)NC[C@@H]3CC(C)C)C[C@@H]2Cc2ccc(O)cc2)cc1 | 24* | · | · | · | ·
Cc1cc(C(=O)COc2ccc(Br)cc2F)c(C)n1CC1CCCO1 (stereo not drawn) | -2 | · | 2 | 1 | ·
CC(NC(=O)CN1C(=O)NC2(CCCCCC2)C1=O)c1ccccc1Cl (stereo not drawn) | 5 | -3 | -5 | -6 | -6
CC(C)CC(=O)N1CCN(CC2CC=CCC2)CC1 (stereo not drawn) | -10 | 13 | -8 | -1 | -17
CCN(CC)C(=O)c1cccc(-c2csc(C(NC(C)=O)c3ccccc3)n2)c1 (stereo not drawn) | -11 | · | · | · | ·
O=S1(=O)NC(C2CC2c2ccccc2)CCO1 (stereo not drawn) | 23* | -6 | -3 | 1 | -2
Nc1ccn(CC(=O)NCc2ccc3[nH]ccc3c2)c(=O)n1 | 32* | -7 | 13 | -7 | 18
COc1ccc(NC(=O)N(C)C[C@H]2Oc3c(NC(=O)Cc4ccccc4)cccc3C(=O)N([C@H](C)CO)C[C@@H]2C)cc1 | -2 | -6 | 6 | -9 | 12
Cc1ccc(NC(=O)CN(C)CC(=O)Nc2ccc3c(c2)OCO3)cc1 | 22* | · | -10 | -3 | ·
CC(C)C(C(=O)NCc1ccccc1)N1CCN(c2ccccc2F)CC1 (stereo not drawn) | -4 | · | · | · | ·
C=CCC(NC(=O)N(C)C)(C(C)=O)C(=O)OC (stereo not drawn) | -23 | · | · | · | ·
SMILES | NRP1-CendR mod | ATG4B inhibitor | PKA-R1A act | PKA-R2B act | VLA-4 inh
Cn1c(NNC(=O)c2ccc(C(C)(C)C)cc2)cc(=O)n(C)c1=O | 4 | -14 | -3 | 4 | 4
O=c1[nH]c(NCCO)nnc1Cc1ccccc1 | 8 | -7 | -4 | -7 | 6
COCCNC(=O)/C(C#N)=C/c1cc(C)n(C2CCCCC2)c1C | 1 | -3 | 1 | -4 | 11
O=C(OCC(=O)N1CCOCC1)c1cc(=O)[nH]c2ccccc12 | -7 | 3 | -1 | -2 | 7
COc1ccc(Cl)cc1S(=O)(=O)N1CCN(c2ccc(F)cc2)CC1 | 29* | -12 | -14 | -17 | 12
CCOC(=O)N1CCN(C(=O)C2CCN(S(=O)(=O)c3ccc(OCC)cc3)CC2)CC1 | 26* | -8 | -1 | 5 | 3

High-throughput results deposited in PubChem BioAssay by several laboratories.
